Data as given in PubChem BioAssay (NCATS).
Records with an inconclusive call do not appear. Activity calls are given as the source filed them. Unless noted, the call rests on the fitted dose curve; in most records, active means well fitted curve in the direction sought with a large enough effect; inconclusive means small, poorly fitted or top-dose-only effect, or another doubt; inactive means no such curve, though single readings can be large; an effect the other way counts as inactive or inconclusive.

Tests used:
[1] = biological target: Ubiquitin carboxyl-terminal hydrolase 2 (Homo sapiens) (UniProt O75604); assay: qHTS Validation Assay for Inhibitors of Ubiquitin-specific Protease USP2a Using CHOP2 as the Reporter (AID 463106); further: potency means the concentration at half of the fitted maximal effect
Ubiquitin carboxyl-terminal hydrolase 2 (Homo sapiens), sequence (O75604 whole entry, looked up): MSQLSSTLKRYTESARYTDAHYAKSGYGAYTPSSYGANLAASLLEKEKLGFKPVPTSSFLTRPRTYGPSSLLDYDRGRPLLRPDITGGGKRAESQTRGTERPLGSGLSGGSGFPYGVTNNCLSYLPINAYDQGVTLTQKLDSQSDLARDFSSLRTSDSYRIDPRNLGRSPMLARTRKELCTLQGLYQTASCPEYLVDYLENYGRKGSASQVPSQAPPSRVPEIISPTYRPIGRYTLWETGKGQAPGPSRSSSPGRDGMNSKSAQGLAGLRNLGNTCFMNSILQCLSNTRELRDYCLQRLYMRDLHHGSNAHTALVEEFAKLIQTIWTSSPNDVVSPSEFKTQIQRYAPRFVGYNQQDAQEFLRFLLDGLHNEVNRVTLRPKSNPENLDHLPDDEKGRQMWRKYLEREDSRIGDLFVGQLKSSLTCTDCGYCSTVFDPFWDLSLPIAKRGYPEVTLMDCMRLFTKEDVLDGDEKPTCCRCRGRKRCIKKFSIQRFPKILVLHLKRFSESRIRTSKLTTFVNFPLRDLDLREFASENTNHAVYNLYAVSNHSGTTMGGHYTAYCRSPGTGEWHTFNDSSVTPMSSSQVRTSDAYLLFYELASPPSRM
Summary of the method: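 Fluorescence read-out at Ex 485nm/Em 531nm after 60min RT, following addition of 25nM Ub-CHOP2 plus 25nM reporter substrate to USP2 core (10nM) pretreated 30min with compound. Data normalized to NEM full inhibition; concentration-response curves fitted.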

[2] = biological target: DNA polymerase III PolC-type (Bacillus subtilis (strain 168)) (UniProt P13267); assay: qHTS Validation Assay for the Inhibitors of DNA Replication in Gram-Positive Bacteria (AID 485295); further: potency means the concentration at half of the fitted maximal effect
DNA polymerase III PolC-type (Bacillus subtilis (strain 168)), sequence (P13267 whole entry, looked up): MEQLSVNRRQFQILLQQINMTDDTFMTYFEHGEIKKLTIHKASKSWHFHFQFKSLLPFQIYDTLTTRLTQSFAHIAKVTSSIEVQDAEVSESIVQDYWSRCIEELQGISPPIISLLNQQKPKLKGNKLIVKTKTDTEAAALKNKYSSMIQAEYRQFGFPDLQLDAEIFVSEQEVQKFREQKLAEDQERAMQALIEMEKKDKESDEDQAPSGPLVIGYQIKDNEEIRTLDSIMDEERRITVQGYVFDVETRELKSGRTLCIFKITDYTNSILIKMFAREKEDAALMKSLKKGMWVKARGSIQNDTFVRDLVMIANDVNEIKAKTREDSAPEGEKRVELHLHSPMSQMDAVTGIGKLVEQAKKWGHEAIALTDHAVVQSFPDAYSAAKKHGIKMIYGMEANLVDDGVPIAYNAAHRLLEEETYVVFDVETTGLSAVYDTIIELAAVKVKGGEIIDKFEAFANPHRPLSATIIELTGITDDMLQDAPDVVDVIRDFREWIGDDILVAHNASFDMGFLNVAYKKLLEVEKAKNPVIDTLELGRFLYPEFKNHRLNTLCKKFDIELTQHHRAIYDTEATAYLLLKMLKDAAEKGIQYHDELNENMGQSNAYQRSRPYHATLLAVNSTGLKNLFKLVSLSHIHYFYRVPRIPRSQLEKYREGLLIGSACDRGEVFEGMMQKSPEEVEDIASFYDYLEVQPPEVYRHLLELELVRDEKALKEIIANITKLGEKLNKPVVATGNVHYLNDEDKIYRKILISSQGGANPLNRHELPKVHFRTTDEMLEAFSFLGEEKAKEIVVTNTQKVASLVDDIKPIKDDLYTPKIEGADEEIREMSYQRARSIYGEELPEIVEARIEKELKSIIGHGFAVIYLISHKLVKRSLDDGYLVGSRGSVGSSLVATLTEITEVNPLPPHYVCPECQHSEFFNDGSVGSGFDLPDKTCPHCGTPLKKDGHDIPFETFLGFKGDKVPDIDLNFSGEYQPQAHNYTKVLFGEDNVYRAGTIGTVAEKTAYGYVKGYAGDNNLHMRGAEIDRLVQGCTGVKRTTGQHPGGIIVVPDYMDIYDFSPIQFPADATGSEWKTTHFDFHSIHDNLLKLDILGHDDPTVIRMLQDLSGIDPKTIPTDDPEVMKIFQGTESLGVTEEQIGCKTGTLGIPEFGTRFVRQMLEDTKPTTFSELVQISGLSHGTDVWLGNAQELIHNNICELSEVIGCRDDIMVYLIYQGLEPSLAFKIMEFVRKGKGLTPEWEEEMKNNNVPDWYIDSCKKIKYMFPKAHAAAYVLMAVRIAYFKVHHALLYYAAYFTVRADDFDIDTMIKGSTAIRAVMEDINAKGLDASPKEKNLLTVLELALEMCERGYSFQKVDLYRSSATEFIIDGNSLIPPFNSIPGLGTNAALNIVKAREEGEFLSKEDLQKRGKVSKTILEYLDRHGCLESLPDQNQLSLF
Summary of the method: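 Primed replication of single-stranded M13Gori by a four-protein B. subtilis holoenzyme is measured at room temperature. Double-stranded product is quantified by PicoGreen fluorescence after an EDTA stop; inhibition is scaled between DMSO and EDTA controls.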

[3] = biological target: Tumor susceptibility gene 101 protein (Homo sapiens) (UniProt Q99816); assay: qHTS Validation Assay for Iinhibitors of HIV-1 Budding by Blocking the Interaction of PTAP/TSG101 (AID 485342; calls by dose curve)
Tumor susceptibility gene 101 protein (Homo sapiens), sequence (Q99816 whole entry, looked up, the tested form may be a part): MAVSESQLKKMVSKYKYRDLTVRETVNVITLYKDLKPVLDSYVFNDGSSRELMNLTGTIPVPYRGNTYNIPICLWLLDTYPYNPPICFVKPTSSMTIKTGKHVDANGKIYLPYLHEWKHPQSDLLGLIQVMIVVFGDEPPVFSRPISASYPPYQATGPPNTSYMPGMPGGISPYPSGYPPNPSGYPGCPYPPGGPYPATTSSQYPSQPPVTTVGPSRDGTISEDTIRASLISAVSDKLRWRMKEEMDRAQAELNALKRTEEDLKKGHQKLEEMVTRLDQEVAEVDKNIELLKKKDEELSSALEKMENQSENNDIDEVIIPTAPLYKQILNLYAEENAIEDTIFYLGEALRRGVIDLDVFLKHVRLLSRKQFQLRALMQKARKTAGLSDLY
Summary of the method: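 Fluorescence anisotropy measured PTAP-Tsg101 interaction. Final concentrations were 10 uM protein domain and 50 nM labeled peptide, equilibrated 20 min at room temperature.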

[4] = qHTS Validation Assay to Find Inhibitors of Chronic Active B-Cell Receptor Signaling (AID 485345; active means well fitted curve in the direction sought with a large enough effect in the main read-out, with a control signal flat, not every such curve was filed as active)
Summary of the method: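 TMD8 ABC-DLBCL cells stably carrying doxycycline-inducible IkappaBalpha–green luciferase fusion plus unfused red luciferase; compounds 46 uM to 3 nM, 4 h at 37C with doxycycline. Corrected green/red luminescence ratio normalized to 10 uM MG-132 and basal cell wells; curves fitted.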

[5] = biological target: Beta-2 adrenergic receptor (Homo sapiens) (UniProt P07550); assay: qHTS validation assay of beta-arrestin-biased ligands of beta2-adrenergic receptor (AID 485366)
Beta-2 adrenergic receptor (Homo sapiens), sequence (P07550 whole entry, looked up): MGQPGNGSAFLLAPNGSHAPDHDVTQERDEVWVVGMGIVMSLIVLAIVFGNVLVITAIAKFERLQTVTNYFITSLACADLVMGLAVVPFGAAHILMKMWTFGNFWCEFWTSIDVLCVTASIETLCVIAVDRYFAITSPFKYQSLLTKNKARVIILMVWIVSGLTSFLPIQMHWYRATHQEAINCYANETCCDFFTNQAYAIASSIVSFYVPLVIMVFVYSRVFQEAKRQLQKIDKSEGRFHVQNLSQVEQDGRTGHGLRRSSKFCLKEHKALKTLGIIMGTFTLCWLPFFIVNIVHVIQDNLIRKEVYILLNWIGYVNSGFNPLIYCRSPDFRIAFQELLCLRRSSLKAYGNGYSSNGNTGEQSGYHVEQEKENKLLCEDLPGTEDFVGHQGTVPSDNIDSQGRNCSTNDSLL
Summary of the method: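 qHTS, Tango cells, 1500 cells/well, DMEM + 1% FBS. Cpd 18 hr at 37 degrees C. Luciferin/ATP/CoA detection mix, 15 min RT, luminescence read. %Activity from corrected signal; CRC fit, curve class.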

[6] = Quantitative high throughput screen for delayed death inhibitors of the malarial parasite plastid, 96 hour incubation (AID 488745); further: nearly all actives have a fitted effect of over 70% in size; further: potency means the concentration at half of the fitted maximal effect
Summary of the method: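 Decreased firefly luciferase luminescence indicates inhibited growth of reporter-integrated P. falciparum after two generations (96 h, 37 C, 5% CO2). Infected erythrocytes at 0.1% parasitemia, 2% hematocrit, in Albumax-supplemented RPMI 1640.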

[7] = Quantitative high throughput screen for delayed death inhibitors of the malarial parasite plastid, 48 hour incubation (AID 488752); further: nearly all actives have a fitted effect of over 65% in size; further: potency means the concentration at half of the fitted maximal effect
Summary of the method: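 One-generation (48 h) growth assay: a decrease in luciferase signal from an integrated reporter in P. falciparum-infected red cells (0.1% parasitemia, 2% hematocrit) after compound exposure at 37 C indicates parasite inhibition.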

[8] = biological target: Thioredoxin reductase 1, cytoplasmic (Rattus norvegicus) (UniProt O89049); assay: qHTS Assay for Substrates of Mammalian Selenoprotein Thioredoxin Reductase 1 (TrxR1) (AID 488772);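 further: series mostly up to about 57 µM; a drop in NADPH fluorescence below the no-compound background marks a TrxR1 substrate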
Thioredoxin reductase 1, cytoplasmic (Rattus norvegicus), sequence (O89049 whole entry, looked up): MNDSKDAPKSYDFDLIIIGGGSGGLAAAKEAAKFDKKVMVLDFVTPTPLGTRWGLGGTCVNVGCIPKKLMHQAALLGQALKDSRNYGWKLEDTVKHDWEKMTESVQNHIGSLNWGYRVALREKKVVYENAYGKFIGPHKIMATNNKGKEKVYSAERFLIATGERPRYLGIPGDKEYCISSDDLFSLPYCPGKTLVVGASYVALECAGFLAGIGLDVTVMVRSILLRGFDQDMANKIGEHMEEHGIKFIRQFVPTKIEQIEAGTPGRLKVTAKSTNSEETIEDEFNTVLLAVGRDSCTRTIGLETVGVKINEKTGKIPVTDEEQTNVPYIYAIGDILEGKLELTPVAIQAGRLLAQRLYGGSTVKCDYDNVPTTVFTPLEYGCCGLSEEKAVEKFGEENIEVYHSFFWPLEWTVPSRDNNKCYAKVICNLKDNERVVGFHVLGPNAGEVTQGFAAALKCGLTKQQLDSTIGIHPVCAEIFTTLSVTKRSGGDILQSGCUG
Summary of the method: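 In this dual-purpose format, potential substrates are identified from the first fluorescence read after selenite addition, not from the 8-minute delta. Rat enzyme is preincubated with NADPH and then with compound at ~22 deg C.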

[9] = biological target: ATP-dependent 6-phosphofructokinase (Trypanosoma brucei brucei) (UniProt O15648); assay: qHTS Validation Assay to Find Inhibitors of T. brucei phosphofructokinase (AID 485368); further: potency means the concentration at half of the fitted maximal effect
ATP-dependent 6-phosphofructokinase (Trypanosoma brucei brucei), sequence (O15648 whole entry, looked up): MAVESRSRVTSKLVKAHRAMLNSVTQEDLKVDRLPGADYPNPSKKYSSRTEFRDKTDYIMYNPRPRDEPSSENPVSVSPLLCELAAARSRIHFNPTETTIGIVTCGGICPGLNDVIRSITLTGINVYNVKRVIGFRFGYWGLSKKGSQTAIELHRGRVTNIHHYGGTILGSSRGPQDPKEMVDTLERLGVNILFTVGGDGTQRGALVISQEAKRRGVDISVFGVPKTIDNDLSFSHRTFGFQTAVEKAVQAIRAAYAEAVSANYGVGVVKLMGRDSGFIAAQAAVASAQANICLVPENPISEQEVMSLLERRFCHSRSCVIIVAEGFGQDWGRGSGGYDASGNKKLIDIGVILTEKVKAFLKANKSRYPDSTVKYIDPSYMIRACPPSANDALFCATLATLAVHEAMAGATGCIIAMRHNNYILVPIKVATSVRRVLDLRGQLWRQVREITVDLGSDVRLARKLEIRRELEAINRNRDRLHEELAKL
Summary of the method: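 Luminescent ADP detection measures PFK turnover of fructose-6-phosphate (0.5 mM) with ATP (0.1 mM) at pH 8.0. Reaction runs 45 min at room temperature with 1.25 nM enzyme; inhibitors tested as titrations up to 57 uM.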

[10] = biological target: Thioredoxin reductase 1, cytoplasmic (Rattus norvegicus) (UniProt O89049); assay: qHTS Assay for Inhibitors of Mammalian Selenoprotein Thioredoxin Reductase 1 (TrxR1) (AID 488773); conditions: Potency: inhibition; further: nearly all actives have a fitted effect of over 40% in size; further: potency means the concentration at half of the fitted maximal effect
Summary of the method: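 Inhibition is scored from the loss of NADPH fluorescence between first and last reads of an 8-min kinetic run. Selenite (400 uM) was the substrate, added after 15 min compound preincubation at room temperature.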

Measured: Potency

COc1ccc(OC)c(C(O)C(C)N)c1 (stereo not drawn)
inactive: [1] | [2] | [3] | [4] | [5] | [6] | [7] | [8]

Cc1sc2ccccc2c1CC1=NCCN1
inactive: [1] | [2] | [3] | [4] | [5] | [9] | [6] | [7] | [10]

CN(N=O)c1ccc(O)c(O)c1
inactive: [3] | [4] | [5] | [6] | [7] | [8]
active: [1] 4.14 µM | [2] 23.8 µM | [10] 0.947 µM

NC(Cc1cc(O)c(O)cc1O)C(=O)O (stereo not drawn)
inactive: [3] | [4] | [5] | [6] | [7] | [8]
active: [1] 0.656 µM | [2] 4.74 µM | [10] 10.6 µM

NC(CCCCCP(=O)(O)O)C(=O)O (stereo not drawn)
inactive: [1] | [2] | [3] | [4] | [5] | [9] | [6] | [7] | [10]

CC(C)(C)c1o[nH]c(=O)c1CC(N)C(=O)O (stereo not drawn)
inactive: [1] | [2] | [3] | [4] | [5] | [6] | [7] | [8] | [10]

CC(N)c1cccc(Cl)c1Cl (stereo not drawn)
inactive: [1] | [2] | [3] | [4] | [5] | [6] | [7] | [8] | [10]

C=CCN1CC[C@]23c4c5ccc(O)c4O[C@@H]2/C(=N/N=C2\CC[C@@]4(O)C6Cc7ccc(O)c8c7[C@@]4(CCN6CC=C)[C@@H]2O8)CC[C@@]3(O)C1C5
active: [6] 2.94 µM | [7] 3.29 µM | [10] 11.9 µM
inactive: [1] | [2] | [3] | [4] | [5] | [9]

NCCc1ccc(S(=O)(=O)F)cc1
inactive: [1] | [2] | [3] | [4] | [5] | [9] | [6] | [7] | [8] | [10]

CCCN(CCC)C1Cc2cc(OC)c(OC)cc2C1
inactive: [1] | [2] | [3] | [4] | [5] | [6] | [7] | [8] | [10]

O=c1c2ccccc2[se]n1-c1ccccc1
active: [2] 4.74 µM | [9] 1.51 µM
inactive: [1] | [3] | [5] | [8] | [10]

CC(=O)OCC1=C(C(=O)O)N2C(=O)[C@@H](NC(=O)CCC[C@@H](N)C(=O)O)[C@H]2SC1
inactive: [1] | [2] | [3] | [4] | [5] | [10]

C=CCN1CCC23c4c5ccc(O)c4O[C@H]2C(=O)CC[C@@]3(O)C1C5 (stereo partly drawn)
inactive: [1] | [2] | [3] | [4] | [5] | [6] | [7] | [10]

C=CCN(C1=NCCN1)c1c(Cl)cccc1Cl
inactive: [1] | [2] | [3] | [4] | [5] | [8] | [10]

C[C@@H]1O[C@@H](O[C@H]2C[C@@H](O)[C@]3(CO)[C@@H]4C(CC[C@]3(O)C2)[C@@]2(O)CC[C@H]([C@@H]3COC(=O)C3)[C@@]2(C)C[C@H]4O)[C@H](O)[C@H](O)[C@H]1O (stereo partly drawn)
inactive: [1] | [2] | [3] | [5] | [9] | [10]

NCC(CP(=O)(O)O)c1ccc(Cl)cc1 (stereo not drawn)
inactive: [1] | [2] | [3] | [5] | [9] | [6] | [7] | [8] | [10]

C[N+](C)(C)CCOC(=O)CBr
inactive: [1] | [2] | [3] | [4] | [5] | [6] | [7] | [10]

CC(N)[C@H](O)c1ccc(O)c(O)c1 (stereo partly drawn)
inactive: [1] | [2] | [3] | [4] | [5] | [6] | [7] | [8]
active: [10] 11.9 µM

Cc1cc([C@@H]2CCCN2C)on1
inactive: [1] | [2] | [3] | [4] | [5] | [8] | [10]

C=CCN1CC[C@]23c4c5ccc(O)c4O[C@H]2/C(=N/NC(=O)c2ccccc2)CC[C@@]3(O)[C@H]1C5
inactive: [1] | [2] | [3] | [4] | [5] | [8] | [10]

N[C@@H](CCl)C(=O)O
inactive: [1] | [2] | [3] | [4] | [5] | [6] | [7] | [10]

CN1C2CCC1CC(OC(c1ccccc1)c1ccccc1N)C2 (stereo not drawn)
inactive: [1] | [2] | [3] | [4] | [5] | [6] | [7] | [10]

NC(Cc1ccc(N(CCCl)CCCl)cc1)C(=O)O (stereo not drawn)
inactive: [1] | [2] | [3] | [5] | [9]
active: [6] 14.7 µM | [7] 8.28 µM

CC(=O)c1c(O)c(C)c(O)c(Cc2c(O)c3c(c(C(=O)/C=C/c4ccccc4)c2O)OC(C)(C)C=C3)c1O
inactive: [1] | [3] | [4] | [5] | [8]
active: [2] 18.9 µM | [7] 14.7 µM | [10] 2.12 µM

Oc1ccc2c3c1O[C@H]1c4oc5ccccc5c4C[C@@]4(O)C(C2)N(CC2CC2)CCC314 (stereo partly drawn)
inactive: [1] | [2] | [3] | [4] | [5] | [8] | [10]
active: [6] 7.38 µM
